High-throughput results (PubChem BioAssay)
D2 antag: antagonists of human D2 dopamine receptor | AID 485344 | 340,000 compounds, 2% hits | HEK293 TREx D2 cells, calcium flux, dopamine EC80 | P14416 | inhibition, % at 10 µM; in the data active means inhibition above about 30%; inactive means below that, where a call was filed
Target sequence (P14416 whole entry, looked up): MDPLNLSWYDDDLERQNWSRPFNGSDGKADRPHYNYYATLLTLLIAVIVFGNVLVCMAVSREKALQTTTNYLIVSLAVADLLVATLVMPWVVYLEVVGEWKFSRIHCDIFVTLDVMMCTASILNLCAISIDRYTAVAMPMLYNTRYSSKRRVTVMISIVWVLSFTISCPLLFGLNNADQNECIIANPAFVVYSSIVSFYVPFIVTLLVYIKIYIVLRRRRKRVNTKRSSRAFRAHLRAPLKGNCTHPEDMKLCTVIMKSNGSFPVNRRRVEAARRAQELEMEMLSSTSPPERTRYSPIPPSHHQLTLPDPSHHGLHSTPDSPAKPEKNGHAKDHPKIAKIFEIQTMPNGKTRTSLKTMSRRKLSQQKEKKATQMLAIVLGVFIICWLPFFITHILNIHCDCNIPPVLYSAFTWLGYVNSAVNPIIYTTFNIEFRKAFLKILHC
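Overnight-induced (tetracycline, 30 C) HEK293 T-REx cells carrying force-coupled D2 receive a no-wash calcium dye, then compound, then EC80 dopamine at 180 s; signals are read kinetically throughout.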
D2 PAM-1: human D2 receptor positive allosteric modulation; P14416; DiscoveRx D2 beta-arrestin cells, luminescence, 90 min; 100% = 57 uM dopamine signal; potentiation, % (concentration not given with the values); 360,000 compounds, 0.23% hits; in the data active means potentiation above about 50%
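PathHunter D2 cells, attached overnight at 37 deg C, received compound in DMSO plus dopamine at EC20 (50 nM final) for 90 min at 37 deg C. Beta-arrestin recruitment was read as luminescence after 1 h with detection reagent at ambient temperature.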
D2 ag-1: agonists of human D2 dopamine receptor (beta-arrestin); P14416; DiscoveRx PathHunter D2 beta-arrestin, luminescence, 90 min; 100% = 57 uM dopamine signal; activation, % (concentration not given with the values); 360,000 compounds, 0.084% hits; in the data active means activation above about 40%
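Agonist mode: compounds alone added to overnight-plated D2 PathHunter cells for 90 min at 37 C, with 57 uM final dopamine (EC100) defining full response. Beta-arrestin recruitment detected by chemiluminescent reagent, read after 1 h at ambient temperature.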
D2 PAM-2: D2 dopamine receptor (human) potentiation; P14416; HEK293 T-REx D2, calcium flux, EC20 dopamine potentiation; potentiation, % at 10 µM; 340,000 compounds, 0.34% hits;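 active means potentiation over 3 SD above the plate norm, cut at about 30% in these data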
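Tetracycline-induced Hek293 Trex D2 cells, force-coupled to calcium, loaded with no-wash calcium dye. Compound added with 180 s kinetic read for agonism, then EC20 dopamine and a further 180 s read for potentiation.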
D2 ag-2: agonists of human D2 dopamine receptor; HEK293 T-REx D2 cells, calcium flux agonist mode; activation, % at 2 µM; 340,000 compounds, 0.53% hits; AID 485358;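 active means activation over 3 SD above normal in the single-dose calcium agonist read, cut at about 30% in these data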
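Calcium-flux readout, 1 cycle/sec over 180 s following compound pin transfer, in inducible HEK293 Trex D2 cells (force-coupled); dopamine controls included. Positive calcium responses during this window marked compounds as potential agonists.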
A number is an active result; 0 = inactive; - = no result given. A selection: hits, their analogues and other compounds. The true share with any hit is near 2.4%.

SMILES	D2 antag	D2 PAM-1	D2 ag-1	D2 PAM-2	D2 ag-2
COc1cccc(NS(=O)(=O)c2ccc3[nH]cc(C(=O)N(C)C4CCCCC4)c(=O)c3c2)c1	-	-	-	0	0
CCOc1ccc(NC(=O)c2c(NCc3sccc3C)sc3c2CCCCC3)cc1	-	-	-	0	0
Cc1cccc(NC(=S)NC2CC3CCCC(C2)N3Cc2ccccc2)c1C (stereo unspecified)	105	0	0	0	0
CCOC(=O)C1CCCN(C(=O)c2cc3c(=O)n4ccccc4nc3s2)C1 (stereo unspecified)	0	0	0	44	0
Cc1cccc(Cn2c(=O)n(Cc3ccccc3)c(=O)c3c2c2cc(C)ccc2n3C)c1	-	-	-	0	0
COc1ccc(C(=O)NCc2ccccc2CN2CCCC2)cc1S(=O)(=O)N1CCOCC1	45	0	0	0	0
CCC(CC)NC(=O)CN1CCN(S(=O)(=O)c2ccc(Br)s2)CC1	0	50.2	0	0	0
CCCN(CCC)S(=O)(=O)c1ccc2c(c1)N(CC(=O)NC(C)c1ccccc1)C(=O)CS2 (stereo unspecified)	-	-	-	0	0
CCc1ccc(-c2cc(C)no2)cc1S(=O)(=O)NCCN1CCC(C)CC1	0	0	0	0	0
Cc1cccc(N(C)c2nc3ccccc3c3nnc(C)n23)c1	-	-	-	0	0
COc1ccccc1NC(=O)NC1CCS(=O)(=O)C1 (stereo unspecified)	39	0	0	0	0
COc1ccccc1C(=O)N/N=C/C(C)=C/c1ccccc1	75	0	0	0	0
COC(=O)c1cc(S(=O)(=O)n2nc(C)c(Br)c2C)c(Cl)cc1Cl	0	54	0	0	0
COc1cccc(C(=O)Nc2ccccc2-c2nnc(-c3ccc(C(C)(C)C)cc3)o2)c1	-	-	-	0	0
O=C1/C(=C\c2cc(Cl)c(O)c(Cl)c2)SC(=S)N1Cc1ccccc1	69	0	0	0	0
COC(=O)COc1ccc2c(=O)c(Oc3ccccc3)c(C)oc2c1	0	0	0	37.5	0
COc1ccccc1C(=O)Nc1cc(Cl)ccc1O	0	0	0	0	0
CCSc1nnc2c(n1)OC1(CCCC1)Nc1ccccc1-2	38.7	0	0	0	0
O=C(CCN1CCOCC1)NNC(=O)c1ccc([N+](=O)[O-])cc1[N+](=O)[O-]	-	58.9	0	-	-
Cc1ccccc1NC(=O)NC1CCS(=O)(=O)C1 (stereo unspecified)	0	0	0	0	0
NC(=O)NC(=O)CN1C(=O)NC2(CCOc3ccccc32)C1=O (stereo unspecified)	0	0	0	0	0
O=C(CCNC(=O)N1CC(=O)Nc2ccccc21)NCc1ccc(F)cc1	52	0	0	0	0
O=C(c1cc(COc2ccc(F)cc2F)on1)N1CC[C@@H]2CCCC[C@H]2C1	0	64	0	0	0
CC(C)N(Cc1ccccc1)C(=O)CC(=O)N(Cc1ccccc1)C(C)C	0	0	0	35.1	0
c1ccc(OCCOCCN2CCc3ccccc3C2)cc1	64.9	0	0	0	0
SMILES	D2 antag	D2 PAM-1	D2 ag-1	D2 PAM-2	D2 ag-2
O=C(CSc1ncccn1)N/N=C/c1cccc(OC2CSC2)c1	36.0	0	0	0	0
Cc1nn(C)c2c1c(-c1ccccc1)cc(=O)n2Cc1ccccc1Cl	-	-	-	0	0
CCOCC(=O)Nc1nnc(COC)s1	31.1	0	0	0	0
COc1ccc(C2CCCN2C(=O)c2cccs2)cc1 (stereo unspecified)	78	0	0	0	0
COc1ccc(Cl)cc1S(=O)(=O)N1CCN(Cc2ccc3c(c2)OCO3)CC1	0	0	0	0	0
c1ccc(Cn2cc(CNc3ccccc3)nn2)cc1	42	0	0	0	0
COc1ccc(OC)c(CNC(=O)NCc2noc3ccc(C)cc23)c1	-	-	-	0	0
Cc1ccc(-c2nnc(SCC(=O)NC(C)(C)C)nc2-c2ccc(C)cc2)cc1	-	-	-	0	0
CCN(CC)CCCNC(=O)c1cc2c(=O)n(C)c3ccccc3c2n1C	0	0	0	0	0
COc1ccc(CC(C)N2CCN(c3ccccc3OC)CC2)cc1OC (stereo unspecified)	88.6	0	0	0	0
CCN1CCN(c2cc(C)c3cc(NC(=O)/C=C/c4cccc(Cl)c4)ccc3n2)CC1	-	-	-	0	0
COc1cc(OC)c(OC)cc1CN1CCN(c2ccccc2OC)CC1	70.1	0	0	0	0
COc1ccc(/C=C/c2c(-c3ccc(OC)cc3)oc3ccccc23)cc1	0	0	0	0	0
CN=c1scc(-c2ccccc2F)n1/N=C/c1ccc(O)c(O)c1O	0	172.5	180.3	0	0
CCc1ccc2nc(N(CCN(CC)CC)C(=O)c3ccco3)sc2c1	-	-	-	0	0
COc1cc(/C=C2\SC(=N)N(c3ccc(F)cc3)C2=O)ccc1O	56	0	0	0	0
COc1ccccc1CNC(=O)C(Cc1ccccc1)NS(=O)(=O)c1ccc2c(c1)CCN2C(C)=O (stereo unspecified)	-	-	-	0	0
COc1ccc(-c2cc3ccccc3n2CC(O)CNCCO)cc1 (stereo unspecified)	-	0	0	-	-
COc1ccc(CNC(=O)c2ccc(CNS(=O)(=O)c3ccc(F)cc3)cc2)cc1	-	-	-	0	0
CCOC(=O)Cc1ccc(NC(=O)N2CC(C)Oc3ccc(Cl)cc32)cc1 (stereo unspecified)	-	-	-	0	0
CN(C)CCNC(=O)c1cccc(NS(=O)(=O)c2ccc(Cl)c(Cl)c2)c1	35	0	0	0	0
CCCCN1C(=O)C(O)=C(C(C)=O)C1c1ccccc1 (stereo unspecified)	0	0	0	0	0
Cc1nc(Cl)sc1C(=O)Nc1ccc(Cl)cc1	40	0	0	0	0
COc1ccc(NC(=O)c2cc(S(=O)(=O)N3CCCCCC3)cn2C)cc1Cl	-	-	-	0	-
Cc1ccc(-c2onc(C)c2C)cc1S(=O)(=O)NCc1cccs1	-	-	-	0	0
SMILES	D2 antag	D2 PAM-1	D2 ag-1	D2 PAM-2	D2 ag-2
O=C(Oc1cccc(C(=S)N2CCOCC2)c1)c1cc([N+](=O)[O-])cc([N+](=O)[O-])c1	0	0	41	0	0
Cc1ccc(Nc2nc3ccccc3nc2Nc2c(C)n(C)n(-c3ccccc3)c2=O)cc1	0	0	0	0	0
Cc1cc2cc(CN(Cc3ccc4c(c3)OCO4)Cc3nnnn3C3CCCC3)c(=O)[nH]c2cc1C	0	0	0	0	0
COc1cc2c(cc1OC)C(COc1ccccc1OC)N(C(=O)COc1ccc(Cl)cc1)CC2 (stereo unspecified)	-	-	-	0	-
CCc1cccc(C)c1NC(=O)Cn1ccn(-c2cccc(OC)c2)c(=O)c1=O	-	-	-	0	0
COc1ccc(N2CCN(S(=O)(=O)CCNC(=O)c3c(F)cccc3Cl)CC2)cc1	-	-	-	0	0
O=C(NCc1ccccc1)C(=O)Nc1nc(C23CC4CC(CC(C4)C2)C3)cs1	32.2	0	0	0	0
NS(=O)(=O)c1ccc(CCNC(=O)COC(=O)CCN2C(=O)C3CC=CCC3C2=O)cc1 (stereo unspecified)	0	0	0	0	0
CC(C)Cc1nnc(NC(=O)CCC(=O)Nc2ccc(Cl)cc2)s1	0	0	0	0	0
Cc1cccc(C(=O)O/N=C(\N)c2cccc([N+](=O)[O-])c2)c1	0	0	0	0	0
COc1ccc(-c2[nH]c(-c3cccc(OC)c3)nc2SCC(=O)NCc2ccco2)cc1	39	0	0	0	0
CNC(C)C(=O)NC(C(=O)N1CCCC1C(=O)NC1CCCc2ccccc21)C(C)C (stereo unspecified)	0	0	0	0	0
N/C(Cc1ccc([N+](=O)[O-])cc1)=N\OC(=O)c1ccc([N+](=O)[O-])cc1	0	61	42	0	0
